Assay results reported in PubChem BioAssay (EPA / NIEHS).
Some structures have more than one record in an assay (separate samples or runs), and their calls can disagree. The source made the active and inactive calls. How the source made its calls: active means hit-call score of the fitted dose curve at least 0.9, where 1 is the maximum; inactive means score below 0.9.

Tests used:
[1] = ATG_Ets_CIS: Attagene CIS-FACTORIAL HepG2 Assay for human Erythroblast Transformation Specific (ETS) (AID 2282941); conditions: HepG2 ETS cis-reporter transcription, actives raise or lower the signal
Method in brief: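 HepG2 cells transiently transfected with cis-promoter reporter transcription units were dosed for 24 h; reporter mRNA was measured by RT-PCR, 6-FAM primer extension, HpaI digestion and capillary electrophoresis, with bidirectional fitting against DMSO baseline.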

[2] = target: Hepatocyte nuclear factor 3-beta (Homo sapiens) (UniProt Q9Y261); assay: ATG_FoxA2_CIS: Attagene CIS-FACTORIAL HepG2 Assay for human Forkhead box A2 (FOXA2) (AID 2282942); conditions: HepG2 cis-reporter transcription factor activity, 24 h; actives raise or lower the signal
Method in brief: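 Endogenous transcription factor activity is captured via cis-element-driven reporter transcripts in transfected HepG2. Total RNA taken at 24 h post-dosing; labelled RT-PCR products resolved by capillary electrophoresis. Gain or loss fitted versus DMSO.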

[3] = ATG_FoxO_CIS: Attagene CIS-FACTORIAL HepG2 Assay for human Forkhead box O (FoxO) (AID 2282943); conditions: HepG2 Attagene cis-reporter, FoxO element, mRNA; actives raise or lower the signal
Method in brief: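 24 h chemical exposure, HepG2 with transient cis-MRTU transfection. RNA extraction, oligo(dT) RT, reporter-specific PCR, primer-extension labelling, HpaI digestion, CE fragment analysis; bidirectional fit, DMSO baseline.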

[4] = ATG_GATA_CIS: Attagene CIS-FACTORIAL HepG2 Assay for human GATA Binding Protein (AID 2282944); conditions: HepG2 GATA cis-element reporter, Attagene multiplex mRNA; actives raise or lower the signal
Method in brief: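 Endogenous transcription factor activity was captured through cis-promoter-driven reporters in transfected HepG2 cells. After 24 h exposure, reporter transcripts were quantified by RT-PCR with fluorescent capillary electrophoresis, and responses fitted both directions against DMSO.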

[5] = target: Bile acid receptor (Homo sapiens) (UniProt Q96RI1); assay: ATG_IR1_CIS: Attagene CIS-FACTORIAL HepG2 Assay for human Nuclear Receptor Subfamily 1 Group H Member 4 (NR1H4), IR1 submotif (AID 2282946); conditions: IR1 reporter transcription, actives raise or lower the signal
Method in brief: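 Transient MRTU transfection, HepG2; 24 h dosing; RNA → RT-PCR → 6-FAM primer extension → HpaI digest → capillary electrophoresis fluorescence. Gain/loss of signal fitted relative to DMSO.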

[6] = ATG_GRE_CIS: Attagene CIS-FACTORIAL HepG2 Assay for human Glucocorticoid Response Elements (GRE) (AID 2282947); conditions: HepG2 GRE cis-reporter, Attagene multiplex mRNA; actives raise or lower the signal
Method in brief: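 Following 24 h chemical exposure of transiently transfected HepG2 cells, total RNA was reverse-transcribed and reporter cDNA amplified, fluorescently labelled and sized by capillary electrophoresis. Signal gain or loss was fitted relative to DMSO vehicle.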

[7] = ATG_ISRE_CIS: Attagene CIS-FACTORIAL HepG2 Assay for human Interferon Regulatory Factor 1 (IRF1) binding to an Interferon-Stimulated Response Element (ISRE) (AID 2282948); conditions: HepG2 ISRE cis-reporter (Attagene), mRNA transcription readout; actives raise or lower the signal
Method in brief: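 HepG2 cells transiently transfected with multiplexed cis-promoter reporter units; after 24 h compound exposure, reporter mRNA quantified by RT-PCR, FAM labelling, HpaI digestion and capillary electrophoresis. Bidirectional fit versus DMSO baseline.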

[8] = ATG_M_32_CIS: Attagene CIS-FACTORIAL HepG2 Assay for M32 Transcription Factor (Internal Marker) (AID 2282949); conditions: HepG2 Attagene cis-factorial M32 reporter, mRNA; actives raise or lower the signal;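 further: background control marker of the multiplexed CIS panel rather than a real target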
Method in brief: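 HepG2 cells transiently transfected with multiplexed cis-regulated reporter units, dosed 24 h. Reporter mRNA quantified by RT-PCR, 6-FAM labelling, HpaI digestion and capillary electrophoresis; bidirectional fit vs DMSO.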

[9] = ATG_M_06_CIS: Attagene CIS-FACTORIAL HepG2 Assay for M06 Transcription Factor (Internal Marker) (AID 2282950); conditions: HepG2 Attagene CIS-FACTORIAL M06 internal marker reporter; actives raise or lower the signal
Method in brief: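 Steps: transfect HepG2 with multiplexed cis-element reporter constructs; dose chemical 24 h; extract RNA with DNase treatment; reverse-transcribe, PCR-amplify, 6-FAM label, HpaI digest; separate fragments by capillary electrophoresis. Activity fitted both directions versus DMSO.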

[10] = ATG_GLI_CIS: Attagene CIS-FACTORIAL HepG2 Assay for human Zinc Finger Protein GLI1 (AID 2282945); conditions: HepG2, Attagene cis-factorial reporter mRNA, GLI element; actives raise or lower the signal
Method in brief: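 HepG2 cells transiently transfected with cis-promoter multiplexed reporter units report endogenous transcription factor activity. After 24 h chemical exposure, reporter mRNA was quantified by RT-PCR, 6-FAM labelling, HpaI digestion and capillary electrophoresis, with bidirectional fitting against DMSO.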

Measured: AC50

Hepatocyte nuclear factor 3-beta (Homo sapiens), sequence (Q9Y261 whole entry, looked up): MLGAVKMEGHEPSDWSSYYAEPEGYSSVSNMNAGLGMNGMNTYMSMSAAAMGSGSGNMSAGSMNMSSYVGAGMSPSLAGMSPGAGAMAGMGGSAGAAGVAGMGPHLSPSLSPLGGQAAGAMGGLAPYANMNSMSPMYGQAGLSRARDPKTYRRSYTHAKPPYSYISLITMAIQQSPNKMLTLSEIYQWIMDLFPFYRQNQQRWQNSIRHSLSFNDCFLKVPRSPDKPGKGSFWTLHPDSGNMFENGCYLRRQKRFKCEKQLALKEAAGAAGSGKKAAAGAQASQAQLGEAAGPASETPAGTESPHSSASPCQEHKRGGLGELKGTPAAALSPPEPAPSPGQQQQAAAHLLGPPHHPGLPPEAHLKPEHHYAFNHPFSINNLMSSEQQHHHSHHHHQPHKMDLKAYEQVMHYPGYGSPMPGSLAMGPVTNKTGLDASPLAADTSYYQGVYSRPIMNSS
Bile acid receptor (Homo sapiens), sequence (Q96RI1 whole entry, looked up): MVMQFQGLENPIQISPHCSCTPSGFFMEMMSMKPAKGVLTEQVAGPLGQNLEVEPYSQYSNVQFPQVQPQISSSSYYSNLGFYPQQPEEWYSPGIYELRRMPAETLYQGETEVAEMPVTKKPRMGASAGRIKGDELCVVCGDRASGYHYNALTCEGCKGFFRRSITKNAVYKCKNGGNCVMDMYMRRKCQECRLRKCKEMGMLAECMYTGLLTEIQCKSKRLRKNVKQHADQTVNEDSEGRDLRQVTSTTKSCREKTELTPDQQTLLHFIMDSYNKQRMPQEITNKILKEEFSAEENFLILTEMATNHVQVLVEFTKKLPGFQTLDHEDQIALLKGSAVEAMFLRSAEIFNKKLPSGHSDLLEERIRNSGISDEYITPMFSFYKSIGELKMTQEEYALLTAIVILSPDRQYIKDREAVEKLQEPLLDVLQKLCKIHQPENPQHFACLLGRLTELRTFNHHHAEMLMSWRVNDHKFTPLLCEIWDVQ

CNC(=O)N(C)c1nc2ccccc2s1
active: [2] 26.8 µM
not listed: [10]
inactive: all other assays above

CC1CC(=O)O1 (stereo not drawn)
not listed: [5] | [10]
inactive: all other assays above

CC(C)(C)c1ccc(CCOc2ncnc3ccccc23)cc1
not listed: [6] | [10]
inactive: all other assays above

CCC[CH2][Sn]([Cl])([Cl])[CH2]CCC
active: [3] 0.66 µM | [10] 1.54 µM | [7] 1.99 µM
not listed: [5]
inactive: all other assays above

CCCSP(=S)(OCC)Oc1ccc(SC)cc1 (stereo not drawn)
not listed: [6] | [10]
inactive: all other assays above

C#CCO
not listed: [5] | [7]
inactive: all other assays above

CC(C)(COCC1CO1)COCC1CO1 (stereo not drawn)
not listed: [10]
inactive: all other assays above

O=CCCl
active: [3] 26.6 µM | [10] 25.5 µM
not listed: [5] | [7]
inactive: all other assays above

Nc1c(Oc2ccccc2)cc(O)c2c1C(=O)c1ccccc1C2=O
not listed: [5] | [7]
inactive: all other assays above

CN(C)[C@@H]1C(=O)C(C(N)=O)=C(O)[C@@]2(O)C(=O)C3=C(O)c4c(O)ccc(Cl)c4[C@@](C)(O)[C@H]3C[C@@H]12
not listed: [5] | [7]
inactive: all other assays above

OC[C@@H](O)[C@H]1O[C@@H]2O[C@H](C(Cl)(Cl)Cl)O[C@@H]2[C@H]1O
not listed: [5]
inactive: all other assays above

O=c1[nH]c2ccccc2n1C1CCN(CCCC(c2ccc(F)cc2)c2ccc(F)cc2)CC1
active: [7] 3.71 µM
not listed: [10]
inactive: all other assays above

O=C(CCl)NCO
not listed: [5] | [6]
inactive: all other assays above

Nc1ccc(N)cc1
inactive: [1] | [2] | [3] | [4] | [5] | [7] | [8] | [9]
active: [7] 100 µM

CC(C)(C1CCC(O)CC1)C1CCC(O)CC1 (stereo not drawn)
not listed: [5] | [6]
inactive: all other assays above

CCC(C)(C#N)N=NC(C)(C#N)CC (stereo not drawn)
not listed: [5] | [6] | [7]
inactive: all other assays above

Oc1cc(Cl)c(Cl)cc1Cl
not listed: [5] | [6]
inactive: all other assays above

N#CS
not listed: [5]
inactive: all other assays above

CCOP(=S)(OCC)O/N=C(\C#N)c1ccccc1
not listed: [10]
inactive: all other assays above

OCCN(CCO)CCO
not listed: [5] | [6]
inactive: all other assays above

Nc1ccc(-c2ccccc2)cc1
not listed: [5] | [6]
inactive: all other assays above

COc1ccc(N)cc1
not listed: [5] | [7]
inactive: all other assays above

CCC[N+](CCC)(CCC)CCC
not listed: [5] | [6]
inactive: all other assays above

c1cc[c]([Sb]([c]2ccccc2)[c]2ccccc2)cc1
not listed: [10]
inactive: all other assays above

CC(=O)CN(CC(C)=O)N=O
not listed: [5]
inactive: all other assays above

O=[N+]([O-])c1ccc(Nc2ccccc2)cc1
active: [7] 130 µM
not listed: [10]
inactive: all other assays above

C=C(C)C(=O)OCC(CC)CCCC (stereo not drawn)
not listed: [5] | [10]
inactive: all other assays above

CC(C=O)Cc1ccc2c(c1)OCO2 (stereo not drawn)
not listed: [10]
inactive: all other assays above

Nc1ccc(Br)cc1
not listed: [7] | [10]
inactive: all other assays above
